Assay outcomes: PubChem, several laboratories
This is a sample that favours compounds with a hit; in the whole collection about 6.9% have one here.
FXIIa inh mix – human factor XIIa inhibitors, primary screen, biochemical, pooled compound mixtures, fluorogenic substrate; Coagulation factor XII (Homo sapiens), P00748; purified FXIIa; inhibition, % at 5 µM; hit rate 0.2% among 62,000; AID 684, 2007
HER2 expr 66K – inhibitors of Her2 protein expression, primary screen, SKBR-3 cells, AlphaScreen, 66K library; Receptor tyrosine-protein kinase erbB-2 (Homo sapiens), P04626; HER2 level % of control, % at 10 µM; hit rate 0.69% among 65,000; SKBR-3 HER2 protein level, 18-24 h; stronger effect = lower value;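 active = HER2 level under 5% of the carrier-only control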;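 also: lower value means stronger loss of Her2 protein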
JNK3 blocker – JNK3 kinase activity inhibitors, primary screen, biochemical, human, purified enzyme | AID 746, 2007 | HTS | hit rate 0.61% among 60,000 | Mitogen-activated protein kinase 10 (Homo sapiens), P53779 | inhibition, % at 8 µM; in the data active = inhibition above about 17%
M1 antagonist – antagonists of rat M1 muscarinic receptor; CHO-M1 cells, Fluo-4 calcium, ACh EC80 antagonist mode; stronger effect = lower value; hit rate 3.4% among 64,000; Muscarinic acetylcholine receptor M1 (Rattus norvegicus), P08482; B-score at 10 µM;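 active = calcium fluorescence response, raw or row-and-column corrected B-score, differing from the plate sample mean either way at a set confidence level, mostly lower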
Target sequence (P08482 whole entry, looked up): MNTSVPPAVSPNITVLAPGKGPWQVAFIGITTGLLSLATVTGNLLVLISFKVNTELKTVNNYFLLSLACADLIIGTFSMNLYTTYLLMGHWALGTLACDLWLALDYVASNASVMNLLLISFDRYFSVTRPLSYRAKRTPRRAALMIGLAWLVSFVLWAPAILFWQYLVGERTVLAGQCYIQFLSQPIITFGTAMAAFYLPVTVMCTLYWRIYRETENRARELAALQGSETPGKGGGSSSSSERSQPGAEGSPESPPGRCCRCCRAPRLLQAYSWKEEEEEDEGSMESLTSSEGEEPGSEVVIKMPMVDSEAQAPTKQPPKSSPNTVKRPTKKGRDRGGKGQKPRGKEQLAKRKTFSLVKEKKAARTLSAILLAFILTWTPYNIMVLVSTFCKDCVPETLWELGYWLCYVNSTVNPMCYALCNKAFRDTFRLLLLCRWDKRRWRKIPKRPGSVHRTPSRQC
FXIa inh mix – FXIa protease inhibitors in compound pools, primary screen, biochemical, 10-compound mixtures; Coagulation factor XI (Homo sapiens), P03951; purified FXIa, fluorogenic substrate, pooled mixtures; inhibition, % at 5 µM; hit rate 0.19% among 62,000; AID 680, 2007;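 also: each value is inhibition by a whole ten-compound pool holding the compound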
M1 agonist – M1 muscarinic receptor agonists, primary screen, CHO-M1 cells, Fluo-4 calcium, agonist mode; hit rate 3% among 64,000; Fluo-4 calcium fluorescence; stronger effect = higher value; B-score at 10 µM;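 active = fluorescence rise, raw or as B-score row- and column-corrected plate score, outside the 99.7% band of its plate's samples, either direction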
Of the large screens only hits and unclear results are named; the others gave an inactive call. Rule as the data show it, unless noted: active = inhibition above about 20% (passing the limit was not always enough); inactive = the rest.

Cc1ccc(Cl)cc1N1CCN(CC(=O)Nc2ccc3[nH]c(=O)[nH]c3c2)CC1	none
CCOc1c(Br)ccc2c1sc1nc[nH]c(=O)c12	none
CCn1cc(C2=NOC(C(=O)Nc3c(C)nn(Cc4ccc(F)cc4)c3C)C2)c(C)n1 (stereo not given)	FXIa inh mix 21.5
O=C(CCNS(=O)(=O)c1cccc2nsnc12)N1CCc2ccccc21	none (no result: JNK3 blocker)
O=C1NC2=C(C(=O)c3ccccc32)C(c2ccccc2)N1 (stereo not given)	JNK3 blocker 27
COC(=O)c1cccc2c1-c1ccccc1/C2=N/O	JNK3 blocker 54
CCc1c(C)nc2ncnn2c1N1CCC(C(=O)Nc2cccc(C(C)=O)c2)CC1	none
CCOC(=O)CS(=O)(=O)c1nc(-c2ccc(F)cc2)cc(C(F)(F)F)n1	HER2 expr 66K -17.6, M1 agonist 4.38
Cn1c(C(=O)N2CCN(c3ccccn3)CC2)cc2c(=O)n(C)c3ccccc3c21	none
CCC(C)(C)n1nnnc1C(c1ccc(OC)c(OC)c1)N1CCN(c2ccc(F)cc2)CC1 (stereo not given)	FXIIa inh mix 47.9
Cc1ccc2nc(NC3=NCN(C4CCCCC4)CN3)nc(C)c2c1	none
Cc1ccc(S(=O)(=O)n2nc(-c3ccco3)nc2SCc2ccccc2)cc1	M1 agonist 2.2 (no result: FXIIa inh mix, FXIa inh mix)
CCOc1cccc(NC(=O)C2CCCN(S(=O)(=O)c3ccc(-n4cnnn4)cc3)C2)c1 (stereo not given)	JNK3 blocker 21
COc1ccc2c(Cl)c(-c3nnc(SCC(N)=O)n3C)sc2c1	none
Cc1noc(NS(=O)(=O)c2ccc(NC(=O)CSc3ncccn3)cc2)c1C	none
CC1(c2ccc3c(c2)OCO3)NC(=O)N(CC(=O)Nc2ccc(N3CCOCC3)cc2)C1=O (stereo not given)	none
CCN(CC)C(=O)c1sc2nc(-c3cccs3)cc(-c3cccs3)c2c1N	M1 agonist 14.6
CC1CCN(C(=O)c2cc3ccccc3o2)CC1	none
CCCCCn1c(SCC#N)nc2cc(C(=O)NCC3CCCO3)ccc2c1=O (stereo not given)	M1 agonist 2.5
Cn1c(N2CCC(C(N)=O)CC2)nc2c1c(=O)n(Cc1ccc(Br)cc1)c(=O)n2C	none
C=CCOC(=O)C1=C(C)Nc2nnnn2C1c1cc(OC)ccc1OC (stereo not given)	HER2 expr 66K -18.2
CC(=O)Nc1c(O)[nH]c2ccccc12	none
CCN1CCN(Cc2ccc3c(c2)Cc2ccccc2-3)CC1	M1 antagonist -3.5
O=C(Nc1nccs1)C1C2/C=C\CCCCC21 (stereo not given)	HER2 expr 66K -28
O=C(c1ccco1)N1CCN=C1SCc1c(F)cccc1Cl	FXIa inh mix 29
CCCNC(=O)c1nc2ncc(Br)cn2n1	none
COC(=O)c1sccc1NC(=O)c1ccc(Cl)s1	HER2 expr 66K 4.0
CC(=O)C(Sc1ncnc2c1nnn2-c1ccc(F)cc1)C(=O)N(C)C (stereo not given)	HER2 expr 66K -10
CC1CCN(S(=O)(=O)c2ccc(Cl)cc2)CC1	none
Cn1nnnc1Sc1nc(-c2cccnc2)nc2ccccc12	HER2 expr 66K -13
COCCn1c(SCc2ccc(C(=O)OC)o2)nc2cc(Cl)ccc2c1=O	none
CC(=O)[C@@H]1[C@@H]2C(=O)N(Cc3ccccc3)C(=O)[C@@H]2C2c3ccccc3C=CN21 (stereo not given in full)	M1 agonist 26
CN(C)C=NC(=O)/C(C#N)=C1\CCc2ccccc2N1	JNK3 blocker 47.5
Cc1ccc(-n2nnnc2SCC(=O)c2cc(C)n(CC3CCCO3)c2C)cc1 (stereo not given)	none
CCc1cc2cc(C)cc(C)c2nc1SCC(=O)N1CCN(C(=O)c2ccco2)CC1	none
CCC1Oc2ccc(C)cc2N(CC(=O)N(Cc2cccnc2)Cc2ccc(C)o2)C1=O (stereo not given)	M1 agonist 4.4
Cc1noc(/C=C/N(C)C)c1S(=O)(=O)N1CCc2ccccc21	M1 antagonist 1.3
COc1ccc(-n2nnnc2SCC(=O)N2CCOCC2)cc1	none
COc1cc(OC)c(C2CC(=O)N3CN(C)CSC3=C2C#N)cc1OC (stereo not given)	M1 antagonist 0.66
CCc1nc(OCc2ccco2)c2sc3nc4c(cc3c2n1)COC(C)(C)C4	none
C=CCSc1nnc(-c2ccccc2NC(=O)CC)c(=O)[nH]1	none
Cn1cc(CC(=O)Nc2cccc(C#N)c2)c2ccccc21	none (no result: JNK3 blocker)
Cc1cc(C)cc(N2CC(c3nc4ccccc4n3C)CC2=O)c1 (stereo not given)	none
CCN(CC)CCCN1C(=O)C(O)=C(C(C)=O)C1c1ccc(OC)cc1OC (stereo not given)	none
CCN(CC)S(=O)(=O)c1ccc(Br)c(OC)c1	none
O=C(Nc1c(-c2ccccc2)nc2sccn12)c1ccccc1	none
CCOC(=O)c1cnc2c(C(=O)OC)cccc2c1NCCN1CCOCC1	none (no result: JNK3 blocker)
Cc1cc(C)c2c(n1)nn1c(NCCCn3ccnc3)cc(C)nc21	M1 antagonist -3.3
[O-][N+]1=c2ccc(Nc3ccccc3)cc2=NC12CCCCC2	HER2 expr 66K -17
O=C(O)CCSc1ccc2ccccc2n1	JNK3 blocker 28 (no result: FXIIa inh mix, FXIa inh mix)
Cn1c(=O)c2c(SCC(=O)N3CCN(c4ccccc4)CC3)nc(C3CC3)nc2n(C)c1=O	M1 antagonist -2.28, M1 agonist 4.79
CCN1CCN(c2ncc(C(=O)N3CCN(c4ccccc4OC)CC3)c3ccccc23)CC1	M1 antagonist -10
CC(C)(C)NC(=O)c1ccc2c(c1)N(CC(=O)N1CCN(c3ccc(F)cc3)CC1)C(=O)C(C)(C)O2	none
COc1ccc(NC(=O)C2=C(C)Nc3ncnn3C2c2ccccc2C(F)(F)F)c(OC)c1 (stereo not given)	none
O=S(=O)(CCSc1ccccn1)c1nc2ccccc2s1	HER2 expr 66K -8.5
Cc1ccc(S(=O)(=O)N(C)Cc2ccc(-c3nnc4n3CCC4)cc2)cc1	M1 antagonist 2.6
COc1cccc(-c2nc(N3CCC(C)CC3)c3ccccc3n2)c1O	M1 antagonist 2.2 (no result: FXIIa inh mix, FXIa inh mix)
Cc1c(C(=O)NCCN2CCOCC2)oc2ccc(S(=O)(=O)N3CCCCCC3)cc12	HER2 expr 66K -21.5 (no result: JNK3 blocker)
CC(=O)Nc1sc(C)c(C)c1C(=O)OC1CCOC1=O (stereo not given)	none (no result: M1 antagonist, M1 agonist)
